Assay outcomes (PubChem BioAssay)
Hits are enriched below; roughly 3.3% of the tested compounds scored in any of these assays.
Sm TGR block – S. mansoni TGR enzyme inhibition; Q962Y6; purified TGR, DTNB reduction, TNB absorbance 405 nm; Potency, µM (doses to about 114 µM), for inactives: top-dose activity change, negative = inhibition, actives largely listed as inhibitors; 360,000 compounds, 3% hits; AID 485364; further: on the % scale 0 is the no-effect control and ±100 the full control effect; nearly all actives have a fitted effect of over 60% in size
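Kinetic colorimetric format: TGR-catalysed, NADPH-driven DTNB reduction monitored via TNB absorbance. Enzyme dispensed at 20 nM; compound exposure 15 min at room temperature before reaction start.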
Tb PYK inh – T. brucei pyruvate kinase inhibition; Q57TT1; TbPYK enzyme, Kinase-Glo Plus ATP luminescence, 45 min; Potency, µM (doses to about 76.8 µM), without a hit: top-dose activity, negative = inhibition, actives largely listed as inhibitors; 410,000 compounds, 0.12% hits; AID 624173; further: on the % scale 0 is the no-effect control and ±100 the full control effect; nearly all actives have a fitted effect of over 50% in size
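Luminescent Kinase-Glo Plus end-point after 45 min room-temperature reaction of T. brucei pyruvate kinase started with 130 uM ADP (final). Buffer TEA 50 mM pH 7.2 with KCl, MgCl2, BSA, Tween-20; titration-based qHTS with fitted concentration-effect curves.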
SARS PLP yeast – inhibitors of SARS-CoV papain-like protease in yeast. S. cerevisiae expressing SARS-CoV PLpro, growth rescue. Potency, µM (top dose mostly 32.9 µM), without a hit: at the highest dose activity, positive = growth rescue, hits mostly activators. 330,000 compounds, 0.19% hits. AID 485353; calls by dose curve; further: 0% is about no effect; nearly all actives have a fitted effect of over 55% in size
NS1 function inh – inhibitors of influenza NS1 protein function; Potency, µM (highest dose often 46.1 µM), without a hit: at the highest dose activity, positive = more growth; 270,000 compounds, 0.4% hits; AID 2326; calls by dose curve; further: actives are rising curves; nearly all actives have a fitted effect of over 50% in size
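Recovery from NS1-induced slow growth read by OD600 in budding yeast switched to galactose assay medium (pH 6.0, -URA) at 1:100 dilution. Compound 23 nl per well; the matching strain lacking NS1 serves as control.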
LmPK inhibitor – LmPK (Leishmania mexicana) enzyme inhibition; Q27686; purified LmPK, Kinase-Glo ATP luminescence, 1 h; Potency, µM (top dose mostly 57.5 µM), for inactives: at the top dose activity change, negative = inhibition, hits mostly inhibitors; 290,000 compounds, 0.37% hits; AID 1721; further: on the % scale 0 is the no-effect control and ±100 the full control effect
Target sequence (Q27686 whole entry, looked up): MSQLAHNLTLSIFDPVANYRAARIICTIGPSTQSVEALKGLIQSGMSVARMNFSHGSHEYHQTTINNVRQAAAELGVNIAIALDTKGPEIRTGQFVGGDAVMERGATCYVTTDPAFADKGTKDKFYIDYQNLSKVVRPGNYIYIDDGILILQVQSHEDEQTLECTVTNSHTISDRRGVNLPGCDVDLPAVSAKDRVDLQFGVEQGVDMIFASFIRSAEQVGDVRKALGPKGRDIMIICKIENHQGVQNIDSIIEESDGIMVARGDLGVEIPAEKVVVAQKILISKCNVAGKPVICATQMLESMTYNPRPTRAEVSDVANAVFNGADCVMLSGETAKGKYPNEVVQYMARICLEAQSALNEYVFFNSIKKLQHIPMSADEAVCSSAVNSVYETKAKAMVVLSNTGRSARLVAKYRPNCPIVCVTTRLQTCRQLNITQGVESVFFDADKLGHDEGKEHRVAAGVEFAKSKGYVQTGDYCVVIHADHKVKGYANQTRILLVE
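0.1 nM LmPK, 0.5 mM PEP, 0.1 mM ADP; 50 mM imidazole pH 7.2, 7 mM MgCl2, 50 mM KCl; 1 h RT. Kinase-Glo luminescence readout, normalized to no-enzyme (full inhibition) and uninhibited wells.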
RE007 growth inh – less growth of the S. pombe RE007 Vpr strain | Potency, µM (series often up to 92.2 µM), for inactives: at the highest dose activity change, negative = less growth, most hits filed as inhibitors | AID 651644 | S. pombe RE007 Vpr strain, BacTiter-Glo ATP luminescence, 24 h | 360,000 compounds, 0.21% hits; active means well fitted falling curve with a large enough effect; inconclusive means small, poorly fitted or top-dose-only effect; inactive means no such curve, though single readings can be large or run the other way; further: on the % scale 0 is the no-effect control and ±100 the full control effect; nearly all actives have a fitted effect of over 50% in size
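Fission yeast strain RE007, carrying one chromosomally integrated HIV-1 vpr copy, was seeded at OD 0.01 in PMG+AL medium with 23 nL pinned compound. After 24 h at 30 °C and 99% humidity, viability was read by BacTiter-Glo luminescence.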
Numbers without * were called inactive; ? = inconclusive; . = no result given; [ ] = remark or other dose. Unless noted, the call rests on the fitted dose curve; in most records, active means well fitted curve in the direction sought with a large enough effect; inconclusive means small, poorly fitted or top-dose-only effect, or another doubt; inactive means no such curve, though single readings can be large; an effect the other way counts as inactive or inconclusive. Potency means the concentration at half of the fitted maximal effect.

SMILES | Sm TGR block | Tb PYK inh | SARS PLP yeast | NS1 function inh | LmPK inhibitor | RE007 growth inh
Cc1ccc(Cl)cc1-n1ncc2c(Nc3ccc4c(c3)OCCO4)ncnc21 | 2% | -4% | . | . | . | .
Cc1cccc(-n2c(-c3csc(C)c3)n[nH]c2=S)c1 | -10% | ? | 7% | -11% | 4.5µM* | 5%
CCn1cc(C(=O)NCCc2ccc(C)cc2)c(=O)c2cc(S(=O)(=O)N3CCCCC3)ccc21 | 11% | 0% | . | . | . | .
CCN=c1scc(C)n1/N=C/c1cc(Br)c(O)c(Br)c1 | ? | -9% | -3% | . | -2% | -24%
COc1cccc(N2CCN(C(=O)Cn3nc(C)n4c(cc5c(OC)cccc54)c3=O)CC2)c1 | 7% | -7% | . | . | . | .
Cc1ccc(-c2cc(C(=O)Nc3cccc(S(=O)(=O)N(C)C)c3)c3ccccc3n2)o1 | 22µM* | ? | -1% | -1% | 2% | -11%
O=C(NCc1ccccc1F)C(=O)NCC(c1ccco1)S(=O)(=O)c1cccs1 (stereo not drawn) | 13µM* | 0% | . | . | . | .
O=C(c1ccco1)N1CCN(C(=O)c2ccc(Cn3cc(Br)cn3)o2)CC1 | 40µM* | -29% | 4% | 1% | 1% | -8%
CCN1C/C(=C/c2ccc(OC)c(O)c2)C(=O)/C(=C/c2ccc(OC)c(O)c2)C1 | -1% | 0% | -3% | . | 2% | 12%
CC(C)(C)OC(=O)NCCc1nnc(S(=O)(=O)Cc2ccc(Cl)cc2Cl)o1 | 0.89µM* | -10% | -1% | -67% | 2% | 13%
Cc1ccc(C)c(CN2C(=O)C3(c4ccccc42)N(c2ccc(Cl)cc2)C(=O)CS3(=O)=O)c1 (stereo not drawn) | -2% | -3% | . | . | . | .
COCCn1c(=O)[nH]c2cc(C(=O)N3CCN(c4ccc(Cl)cc4)CC3)ccc2c1=O | 3% | 2% | 1% | 20% | 0% | 21%
Cc1ccsc1/C=C(\CC(=O)O)c1nc2ccccc2o1 | -15% | 2% | -9% | -64% | -5% | -7%
C[C@H]1CN=C(N(C)C)N1CCCCc1ccccc1 | -10% | 3% | 4% | . | . | 4%
C[C@@H]1NCC[C@H](CC(=O)O)[C@H]1CC(=O)O | . | . | . | 1% | . | .
CN1CCN(C(=O)C2=C[C@@H](c3ccccc3)C[C@@H](OCCCCO)O2)CC1 | 40µM* | 1% | -2% | 0% | 2% | -7%
CCN1/C(=C/C(=O)c2ccco2)Sc2ccccc21 | 20µM* | 3% | -13% | -148% | -2% | -24%
COc1cccc(N2CCN(C(=O)Cn3ncc4c(=O)oc5ccccc5c43)CC2)c1 | 6% | 4% | . | . | . | .
O=C(CN1C(=O)C2C3C=CC(C3)C2C1=O)NCCc1ccccc1 (stereo not drawn) | 2% | ? | 3% | -4% | 2% | ?
CCOC(=O)CC1Sc2ccccc2NC1=O (stereo not drawn) | -16% | -1% | -6% | 1% | 1% | 3%
CC(=O)Nc1c([N+](=O)[O-])cc2[nH]c(=O)[nH]c2c1[N+](=O)[O-] | 50µM* | -4% | -1% | . | -1% | 25%
CCOC(=O)C1(CCOc2ccccc2)CCN(Cc2ccc(OC)c(O)c2)CC1 | -1% | -1% | . | 14% | -2% | -4%
Cc1ccc(-c2nc(CS(=O)(=O)CC(=O)N3CCc4ccccc4C3)c(C)o2)cc1 | 25µM* | -5% | -9% | -82% | -7% | 9%
O=C(CC1OC(=O)c2ccccc21)Nc1cccc(S(=O)(=O)N2CCCCCC2)c1 (stereo not drawn) | -22% | -6% | -7% | 8% | 0% | 9%
CC1(C)Cc2c(C#N)c(N)n(-c3ccccc3)c(=S)c2CO1 | -13% | -1% | 1% | 4% | 7% | 4%
SMILES | Sm TGR block | Tb PYK inh | SARS PLP yeast | NS1 function inh | LmPK inhibitor | RE007 growth inh
COC(=O)C1=C(C(=O)OC)[C@@H]2N(Cc3ccccc3)c3ccccc3[C@@]23C[C@@H](C(=O)OC)N(S(=O)(=O)c2ccc4c(c2)OCCN4C)C3=N1 | . | . | . | . | -8%[11.5 µM] | .
O=C(N/N=C/c1ccc(O)cc1)c1cccc(C(F)(F)F)c1 | 0% | -13% | ? | -9% | -5% | -3%
CCOc1ccc(CCNC(=O)CS(=O)Cc2nc(-c3ccc(OC)c(OC)c3)oc2C)cc1OCC (stereo not drawn) | 50µM* | -9% | 3% | -6% | 1% | -24%
O=C(COC(=O)C1CCCCC1C(=O)N1CCc2ccccc21)NCc1ccco1 (stereo not drawn) | 25µM* | 5% | 0% | 2% | -4% | 0%
Cc1[nH]c2ccccc2c1C(Nc1nccs1)c1ccncc1 (stereo not drawn) | 40µM* | 7% | -4% | 0% | 5% | 15%
Cc1cccc(C)c1NC(=O)CNC(=O)CNC(=O)Cc1cccc2ccccc12 | 6.3µM* | 4% | -4% | . | . | -11%
Cc1ccc(C)c(N2CCN(S(=O)(=O)c3ccc4c(c3)OCCO4)CC2)c1 | 16% | -5% | -9% | -8% | 3% | -7%
CCOC(=O)c1cc2c(=O)n3ccccc3nc2n(Cc2ccco2)c1=NC(=O)c1cccc(C)c1 | -31% | -3% | . | . | . | .
O=S(=O)(CS(=O)(=O)c1ccccc1)c1ccccc1 | . | 3% | . | . | . | 1%
CCOC(=O)Nc1sc(NS(=O)(=O)c2ccccc2)nc1C | 50µM* | -8% | 2% | 6% | 4% | 18%
COc1ccc(Cl)cc1N1Cc2ccccc2C1 | 45µM* | 1% | 1% | 12% | -6% | 98%
CN1C(=O)C(=Cc2ccc(N3CCOCC3)o2)C(=O)N(C)C1=S | 2%[57.1 µM] | -5% | 0% | 5% | -13% | -10%
CSc1nn(CCc2ccncc2)c(=S)s1 | 35µM* | -8% | -36% | -99% | 1% | ?
O=C(CC1SC(=O)N(c2ccccc2)C1=O)Nc1ccc(Br)cc1 (stereo not drawn) | 3.2µM* | -4% | -5% | 6% | -6% | -19%
CC(C)CNC(=O)c1c(N)n(Cc2ccco2)c2nc3ccccc3nc12 | 32µM* | -4% | -9% | 12% | 5% | -22%
COc1ccc(C(=O)N/N=C/c2ccc(N3CCOCC3)o2)cc1OC | 7.9µM* | 32µM* | 7% | . | ? | 25%
Oc1c(C(c2ccccc2F)N2CCC3(CC2)OCCO3)sc2nc(-c3ccco3)nn12 (stereo not drawn) | 15% | 4% | . | . | . | .
C[C@]12CC[C@@H]3c4ccc(O)c(O)c4CC[C@H]3[C@@H]1CC[C@@H]2O | ? | 10µM* | 0% | 29% | 1µM* | 5%[18.4 µM]
COc1ccc(N2C(=O)CC(N(C)CCc3ccc(OC)c(OC)c3)C2=O)cc1 (stereo not drawn) | -1% | 4% | -2% | 1% | 4% | 22µM*
COc1cc(/C=C2\N=C(C)OC2=O)cc(Cl)c1OC(C)=O | 10µM* | -1% | 2% | 0% | 0% | -2%
COc1ccccc1-c1nnc(C2CCN(S(=O)(=O)c3ccc(CC(C)C)cc3)CC2)o1 | 4% | -3% | . | . | . | .
O=C(/C=C/c1ccco1)NCC1CCCO1 (stereo not drawn) | 5µM* | -14% | -1% | -10% | 3% | 2%
CN1CCN(c2ccc([N+](=O)[O-])c3no[n+]([O-])c23)CC1 | 45µM* | -24% | -5% | -94% | -22% | 32µM*
Cc1ccc(S(=O)(=O)Nc2ccccc2C(=O)c2ccc(C)c(C)c2)cc1 | . | . | . | -5% | . | .
CC(C)C(=O)CP(=O)(O)O | . | . | . | -6% | . | .
